Results: PubChem BioAssay (NCATS)
Results filed as inconclusive are left out. A call without a number means that no potency is given here. Active and inactive are the calls of the source. The call rests on the fitted dose curve; in most records, active means well fitted inhibition curve with a large enough effect; inconclusive means small, poorly fitted or top-dose-only effect; inactive means no such curve, though single readings can be large or run the other way. Where a SMILES comes first, the peptide text is derived from it. The star is where a group is joined. AMC = Cc1cc(=O)oc2cc(N*)ccc12; Cbz = O=C(OCc1ccccc1)*

Test: Primary qHTS for inhibitors of nuclear receptor binding SET domain protein 2 (NSD2) in an RCH-ACV wild type WT cells (2C) (AID 1645877); further: nearly all actives have a fitted effect of over 70% in size
Conditions: RCH-ACV (leukaemia line) NSD2 WT (2C) viability, CellTiter-Glo, 72 h; series mostly up to 44.9 µM

Structure (SMILES)	Potency
C=C(CCO[C@@H]1O[C@H](CO)[C@@H](O)[C@H](O)[C@H]1O)C(=O)O	inactive
C=C1C2CCC3C(CCC4[C@@]3(C)CCC[C@@]4(C)C(=O)O)(C2)[C@@H]1OC(=O)/C(C)=C\C (some centres not stated)	inactive
O=C(/C=C/c1ccc(O)cc1)O[C@@H]1C[C@@](O)(C(=O)O)C[C@@H](O)[C@@H]1O	inactive
C=C1CC2C3(C)C=CC(=O)OC(C)(C)C3CC(OC(C)=O)C2(C)C2C(=O)OC(C)C(=O)C12C (configuration not stated)	inactive
CO[C@@H]1[C@]2(O)C(=O)N3/C=C\C(C)(C)c4[nH]c5ccccc5c4/C=C\3C(=O)N2[C@]23[C@H](CO)C(C)(C)N2c2ccccc2[C@]13O	inactive
COc1cc(C)c(C(=O)O[C@@H]2[C@H](O)[C@@H](CO)O[C@H]2n2ccc(=O)[nH]c2=O)c(OC)c1	inactive
CN1CCN(C(=O)c2cc3cc(Cl)ccc3[nH]2)CC1	inactive
C=C1CC23CC(=O)C4C(CO)(CO)CCCC4(C)C2CCC1C3 (configuration not stated)	inactive
CC(C)=CCc1cc(O[C@@H]2O[C@H](CO[C@@H]3OC[C@](O)(CO)[C@H]3O)[C@@H](O)[C@H](O)[C@H]2O)ccc1O	inactive
C/C=C/C1OC2=C(C(=O)OC2(C)O)C(O)C1O (configuration not stated)	inactive
Cc1cc(=O)oc2cc(NC(=O)[C@H](CCC(=O)O)NC(=O)[C@H](CC(C)C)NC(=O)[C@H](CC(C)C)NC(=O)OCc3ccccc3)ccc12 (Cbz-Leu-Leu-Glu-{AMC})	inactive
O=C(O[C@H]1[C@H](Oc2ccc(O)cc2CO)O[C@H](CO)[C@@H](O)[C@@H]1O)c1ccccc1	inactive
